According to PubChem BioAssay (NCI):
This is part of a sample that, as a whole, favours compounds with a hit. Of some 83,000 tested, about 20% had one in any assay.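 Percent growth is the endpoint: 0 to 100 indicates growth inhibition (40 means 60% inhibition), 0 means no net growth, and negative values indicate cell death.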 The source made the active and inactive calls. The calls were made as follows: active = growth percent below 10; inactive = the rest.

system: MDA-MB-468 breast; test: NCI-60 one-dose screen, 48 h (100 = growth as untreated, 0 = no growth, -100 = all killed); conditions: 10 µM unless noted

Structure (SMILES) | growth
CCOc1cccc(/C=N/NC(=O)c2cccc(Nc3ccnc(C(F)(F)F)c3)c2)c1O | 31.4% (inactive)
O=NC1CC=CCC1c1ccccc1 (centres undefined) | 104% (inactive)
CC(=Nc1ccccc1)C1=C(O)C(Cc2ccccc2)NC1=O (centres undefined) | 15.4% (inactive)
Cn1cc(-c2nc(-c3c[nH]c4c(Cl)nccc34)cs2)c2cc(Br)ccc21 | 19.9% (inactive)
CC(=O)Nc1ccc(C)c(Nc2cc(-c3ccc(-n4cccn4)cc3)[nH]n2)c1 | 20% (inactive)
COc1cc(OC)c2c(=O)c3c(CC=C(C)C)cc(OC)c(O)c3oc2c1 | 110% (inactive)
CN1CCCC1c1cccnc1 (centres undefined) | 97.1% (inactive)
COc1ccc(S(=O)(=O)n2cc(C3OC(c4cc(OC)c(OC)c(OC)c4)=NN3C(C)=O)c3ccccc32)cc1OC (centres undefined) | 105% (inactive)
NC1=NN=C(N)C1=Cc1cc2ccccc2n2nnnc12 | 94.8% (inactive)
Cc1ccc(S(=O)(=O)N/N=C/c2cn(-c3ccc(F)cc3)nc2-c2ccc(S(C)(=O)=O)cc2)cc1 | 97% (inactive)
COc1ccc(OC)c(NC(=O)/C(C#N)=C/c2ccco2)c1 | 85.2% (inactive)
O=C(O)C(Cc1ccccc1)C(=O)O | 82.4% (inactive)
CC(=O)Nc1ccc(S(=O)(=O)N2C(=O)CCC2C(=O)Nc2ccc(Br)cc2)cc1 (centres undefined) | 20.6% (inactive)
C1C[S+]2CC[S+]1CC2 | 101% (inactive)
O=C1c2ccccc2OC=C(c2ccccc2)N1CCCCNc1ccc(F)cc1 | 76.3% (inactive)
CCCCCCn1c(-c2ccc(C(=O)O/N=C(\N)c3ccc(OC)cc3)cc2)nc(-c2ccccc2)c1-c1ccccc1 | -6.91% (active)
O=C(CCN1CCCC1)Nc1ccc2c(NCc3ccccc3)c3ccccc3nc2c1 | -37.1% (active)
Cc1ccc(S(=O)(=O)c2nc(-c3ccc(F)cc3)oc2S(C)(=O)=O)cc1 | 57.7% (inactive)
Nc1ccc2[nH]c(-c3ccccc3)cc(=O)c2c1 | 51% (inactive)
N/C(=N\C(N)=N\c1nc2ccccc2s1)c1cccc(Cl)c1 | 110% (inactive)
CCOC(=O)c1c2c(n3ccc(C)cc13)C(=O)c1ccccc1C2=O | 102% (inactive)
CCN(CC)CCNc1ccc(Cl)cc1Cl | 108% (inactive)
COc1ccc(OC)c(CCn2cncc2-c2c[nH]c3ccc(Cl)cc23)c1 | -14.9% (active)
COc1ccc(-c2nnc(NC(=O)CN3CCN(c4cc5c(cc4F)c(=O)c(C(=O)O)cn5C4CC4)CC3)s2)cc1OC | 93% (inactive)
